The nature of test [1]: NCI Yeast Anticancer Drug Screen. Data for the rad50 strain (AID 155).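 Note: 0% = growth of vehicle-only cultures of the same strain.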 The note with it: S. cerevisiae rad50 strain growth inhibition; at 50.0 µM; active compounds read high. The essentials: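 Yeast carrying a defined DNA repair defect were exposed to test compounds, and growth was compared with vehicle-treated controls to give percent inhibition.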
Test [2] can be described thus: NCI Yeast Anticancer Drug Screen. Data for the mec2-1 strain (AID 157). To be noted: S. cerevisiae mec2-1 strain, at 50.0 µM, active compounds read high. A digest of the protocol:
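Cells of the genetically defined mec2-1 yeast strain are incubated with test compound. Inhibition of growth is calculated against vehicle-treated controls.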

Test [3] can be described thus: NCI Yeast Anticancer Drug Screen. Data for the sgs1 mgt1 strain (AID 161).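 Note: 0% = growth of cultures given vehicle only.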 The note with it: S. cerevisiae sgs1 mgt1 strain, at 50.0 µM, active compounds read high. The essentials: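 Test agents were incubated with a DNA-repair-mutant yeast strain. Growth was then read and compared against vehicle-treated controls.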
Test [4] is described as follows: NCI Yeast Anticancer Drug Screen. Data for the cln2 rad14 strain (AID 165).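 Note: 0% = growth equal to vehicle treated cultures.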 The note with it: S. cerevisiae cln2 rad14 strain, at 50.0 µM, active compounds read high. A digest of the protocol: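 The screen exposed genetically defined yeast (cln2 rad14) to test compounds and scored growth inhibition relative to vehicle-treated controls.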
A short description of test [5]: NCI Yeast Anticancer Drug Screen. Data for the bub3 strain (AID 167). To be noted: S. cerevisiae bub3 mutant strain, at 50.0 µM, active compounds read high. The essentials: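 Compounds were applied to a genetically altered yeast strain carrying a cell-cycle control defect. Growth inhibition was scored against vehicle-treated controls.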
Test [6] in a line: NCI Yeast Anticancer Drug Screen. Data for the mlh1 rad18 strain (AID 175). To be noted: S. cerevisiae mlh1 rad18 strain growth inhibition; at 50.0 µM; active compounds read high. The essentials: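 Compound-treated yeast growth, normalised to vehicle controls. Strain bears defined DNA repair mutations.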

Each structure is given as a SMILES string. The panel holds about 79,000 compounds, 15% with a hit somewhere; the sample as a whole holds those more often. Values without a mark were called inactive. Active and inactive are the calls of the source. Cut-off read from the data, not from the text of the source: active = growth inhibition above about 70%; inactive = the rest.

For `CC(C)CC1NC(=S)N(c2ccccc2)C1=O` (stereo not given), the growth inhibition was -11% in test [1]; -18.4% in test [2]; -13.7% in test [3]; -10.1% in test [4]; -8.05% in test [5]; -24.7% in test [6].
For the molecule `CC(C)CCNC(=O)CS(=O)(=O)c1ccc(N)cc1`, the growth inhibition in test [1] is -2.15%; in test [2], -3.05%; in test [3] it was -11.9%; in test [4] it was -34.2%; in test [5] it was -23.1%; in test [6], -8.55%.
Consider `Nc1cc(Cl)cc2cc(Cl)cnc12`, for which the growth inhibition in test [1] is 54.2%; in test [2], 54.8%; in test [3], 25.4%; in test [4], 29.1%; in test [5], 47.4%; in test [6] it was 39.5%.
With `COC(=O)c1cc(=O)n(C)c2ccc(OC)cc12`, the growth inhibition in test [1] is 21.1%; in test [2], 10.8%; in test [3], -5.3%; in test [4] it was 9.75%; in test [5] it was 13.6%; in test [6], 20.7%.
In the case of `O=C(N/N=C\c1ccc(Cl)cc1Cl)C1CC1`, the growth inhibition in test [1] is -19.8%; in test [2], -3.8%; in test [3] it was -7.6%; in test [4], -19.2%; in test [5], -19.3%; in test [6] it was -24.9%.
As to `C/C(=N\Nc1ccc([N+](=O)[O-])cn1)c1ccccn1`, the growth inhibition in test [1] is 31.2%; in test [2] it was -10.2%; in test [3], 25.4%; in test [4], 5.6%; in test [5], 12.2%; in test [6] it was -1.3%.
Take `CCCCCCCC/C=C\CCCCCCCC(=O)OCC1CCCO1` (stereo not given): the growth inhibition is -6.8% in test [1]; 4.7% in test [2]; -26.6% in test [3]; 69.2% in test [4]; 33.6% in test [5]; 4.45% in test [6].
On to `CC(C)(O)C(F)(F)F`, for which the growth inhibition in test [1] is 13.8%; in test [2], -5.85%; in test [3], 27.1%; in test [4], 12.2%; in test [5], -3.4%; in test [6] it was 25.5%.
In the case of `COc1cc(/C=C(\C#N)C(=O)c2ccccc2)ccc1O`, the growth inhibition in test [1] is -13.8%; in test [2], -18.1%; in test [3] it was -11.9%; in test [4], 5.4%; in test [5], -27.5%; in test [6], 3.05%.
Consider `CCN(CC)CCCNc1[nH]ncc2c(C)c3nc4ccccc4c3cc12`, for which the growth inhibition in test [1] was 14.1%; in test [2] it was -10.2%; in test [3] it was 14.7%; in test [4], 10.1%; in test [5], 9.4%; in test [6], -4.05%.
For `CCN(CC)CCOC(=O)c1ccc(N=Nc2cc(NC(C)=O)ccc2O)cc1`, the growth inhibition is 3.35% in test [1]; -3.7% in test [2]; -0.7% in test [3]; 4.15% in test [4]; 2.35% in test [5]; 5.05% in test [6].
Turning to `C/C(=N/O)c1c[n+]([O-])ccn1`, the growth inhibition in test [1] is -3.9%; in test [2] it was -3.15%; in test [3], -7.9%; in test [4], -31.2%; in test [5], 4.7%; in test [6], -0.5%.
`Oc1ccccc1C=Nc1ccc(Cl)cc1`: the growth inhibition was -1.35% in test [1]; 3.6% in test [2]; -5.5% in test [3]; -12.7% in test [4]; -21.6% in test [5]; 6.85% in test [6].
As to `C/C(Cl)=C/CC1(C)CCCC(C)(C)CC1=O` (stereo not given), the growth inhibition in test [1] was 6.4%; in test [2] it was 7.4%; in test [3], 1.5%; in test [4], 2.05%; in test [5], 1.85%; in test [6], -10.3%.
Regarding `CCOC(=O)/C=C(/O)CC(=O)OCC.[Cu+2]`, the growth inhibition was -11.8% in test [1]; -1.8% in test [2]; -5.7% in test [3]; -21% in test [4]; -17.1% in test [5]; -0.45% in test [6].
Regarding `Cc1cc(=O)[nH]c(=O)n1CCCN(C)CCCn1c(C)cc(=O)[nH]c1=O`, the growth inhibition in test [1] is 2.2%; in test [2], -2.35%; in test [3] it was 8.85%; in test [4], -0.9%; in test [5], -28.6%; in test [6] it was -3.95%.
For the molecule `CC1(C)CCCOc2cccc(c2)OCCCC(C)(C)C1=O`, the growth inhibition was 14.5% in test [1]; -1.7% in test [2]; -9.05% in test [3]; 27.1% in test [4]; 28.8% in test [5]; 25.9% in test [6].
Take `CCCC(CC)C(=O)NC(N)=O` (stereo not given): the growth inhibition in test [1] is -7.2%; in test [2], -5.9%; in test [3], -7.8%; in test [4], -8.55%; in test [5], -20.2%; in test [6], 8.7%.
Turning to `CC(=O)N1c2ccccc2C2(C)CCCC(O)C12O` (stereo not given), the growth inhibition in test [1] was 8.05%; in test [2], 6.05%; in test [3], -3.9%; in test [4] it was 1.9%; in test [5], 6.5%; in test [6], -23.9%.
For the molecule `Cc1ccc(Cl)cc1NC(=O)C(Br)C(Br)C(=O)O` (stereo not given), the growth inhibition in test [1] was 93.2% (active); in test [2], 99.4% (active); in test [3], 99.5% (active); in test [4], 90.2% (active); in test [5] it was 99% (active); in test [6], 98.8% (active).

These data come from PubChem BioAssay (NCI).
